Outcome and activity change data for 30 compounds are collected here from PubChem BioAssay (Tox21).

A number with no mark means an inactive call. Active and inactive are the calls of the source. The call rests on the fitted dose curve.
On the % scale 0 is the no-effect control and ±100 the full control effect.

A short description of the experiment: qHTS assay to identify small molecule agonists of the sonic hedgehog signaling (Shh) pathway (AID 1259368).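 Further: NIH/3T3-derived 3T3Gli1-Luc cells carrying a stable Gli1-driven firefly luciferase reporter; nearly all actives have a fitted effect of over 15% in size.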 As to conditions: NIH/3T3 Gli1-Luc reporter, luciferase, 24 h, active compounds read high; series mostly up to 92.4 µM. The source says:
National Center for Advancing Translational Sciences [NCATS]
NIH Chemical Genomics Center [NCGC]
U.S. Environmental Protection Agency [EPA]
National Institutes of Environmental Health Sciences [NIEHS]
National Toxicology Program [NTP]
The sonic hedgehog (Shh) pathway is essential for normal embryonic development. Dysregulation of the Shh pathway can cause severe developmental defects in organs. Therefore chemicals that interfere with the pathway are potential developmental toxicants. A cell line designated 3T3Gli1-Luc (DMB/OARSA/CFSAN/FDA, Laurel, MD), a NIH/3T3 derived clone containing stably integrated Gli1-Luc reporter is used to detect chemical interference of the Shh pathway, by changes in the expression of the firefly Luc gene under the control of the Gli1 transcriptional response element. This cell line was used to screen Tox21 libraries for identifying and prioritizing the potential developmental toxicants that interfere Shh pathway.
3T3 Gli1-Luc cells were dispensed at 2,000 per well in 5uL of culture medium into white solid bottom 1536-well plates (Greiner Bio-One, Monroe, NC) using a Multidrop Combi (Thermo Scientific, Waltham, MA) dispenser. The assay plates were incubated at 37 C and 5% CO2 for 4hr, and then 23nL of compounds dissolved in DMSO and positive control were transferred using a Pintool station (Wako, San Diego, CA). The assay plates were incubated at 37C and 5% CO2 for 24hr. For luciferase read, 4uL of Amplite Luciferase reporter gene assay reagent (AAT Bioquest, Inc. Sunnyvale, CA) was added to each well of the assay plates using Flying Reagent Dispenser (FRD, Aurora Discovery, San Diego, CA) and incubated at room temperature for 30min. The luminescence signal was measured using a ViewLux plate reader (Perkin Elmer, Shelton, CT).
Consider `N#Cc1cc([N+](=O)[O-])ccc1N`, for which the compound was classed as inactive. As for `ClC1=C(Cl)[C@]2(Cl)[C@@H]3[C@@H](Cl)[C@H]4O[C@H]4[C@@H]3C1(Cl)C2(Cl)Cl`, the result was inactive. The same measure, in the same setting: under `C[C@]12CC[C@@H](O)C[C@@H]1CC[C@@H]1[C@@H]2CC[C@]2(C)C(=O)CC[C@@H]12` stands “inactive”; under `CN1CSC(=S)N(C)C1`, “inactive”; under `ClC(Cl)=C(c1ccc(Cl)cc1)c1ccccc1Cl`, “inactive”.

As to `Cc1nnc2n1-c1sc(CCc3ccc(CC(C)C)cc3)cc1C(c1ccccc1Cl)=NC2C` (stereo not given), the compound was classed as inactive. With `O=[N+]([O-])c1ccccc1Cl`, the result was inactive. For `OCC(c1ccc(Cl)cc1)c1ccc(Cl)cc1`, the compound was called inactive. In the case of `Cc1ccc2nc3sc(=O)sc3nc2c1`, the activity change is 2.66% [at 18.9 µM]. For the compound `CNC(=O)Oc1cc(C)c(SC)c(C)c1`, the compound was called inactive. `Nc1ccc([N+](=O)[O-])cc1`: the outcome was inactive. As for `Clc1ccccc1-c1ccccc1Cl`, the compound was classed as inactive. For the compound `COc1cc(OC)c(OC)cc1C=O`, the compound was classed as inactive. As for `CCN(CC)C(=O)Cl`, the compound was called inactive. Consider `O=[N+]([O-])c1c(Cl)c(Cl)cc(Cl)c1Cl`, for which the compound was called inactive.

In the case of `O=C(Nc1ccccc1-c1ccc(Cl)cc1)c1cccnc1Cl`, the compound was classed as inactive.

For `Oc1c(I)cc(I)cc1I`, the compound was classed as inactive. With `O=S(=O)(C(Cl)(Cl)Cl)C(Cl)(Cl)Cl`, the outcome was inactive. For the compound `c1ccc2c(c1)Sc1ccccc1N2CC1CN2CCC1CC2` (stereo not given), the result was inactive. With `CCOC(=O)C(O)(c1ccc(Cl)cc1)c1ccc(Cl)cc1`, the result was inactive.

Turning to `Cc1cc(C(C)(C)c2ccc(O)c(C)c2)ccc1O`, the outcome was inactive. `Cc1ccc(N(SC(F)(Cl)Cl)S(=O)(=O)N(C)C)cc1`: the call was inactive. For the compound `CC(c1ccccc1)(c1ccc(O)cc1)c1ccc(O)cc1`, the outcome was inactive. The same measure, in the same setting: under `Cc1cc(C)c(C(=O)P(=O)(c2ccccc2)c2ccccc2)c(C)c1` stands “inactive”; under `CO/C=C(/C(=O)OC)c1ccccc1Oc1cc(Oc2ccccc2C#N)ncn1`, “inactive”. Regarding `O=C(c1ccccc1)C(Cl)Cl`, the compound was called inactive. The same measure, in the same setting: under `O=C1C(I)=CC(=C(c2cc(I)c(O)c(I)c2)c2ccccc2C(=O)O)C=C1I` stands “inactive”; under `OC(Cc1ccccc1Cl)(Cn1[nH]cnc1=S)C1(Cl)CC1` (stereo not given), “inactive”; under `COc1ccc(C(c2ccc(OC)cc2)C(Cl)(Cl)Cl)cc1`, “inactive”.

With `CC1COC(Cn2cncn2)(c2ccc(Oc3ccc(Cl)cc3)cc2Cl)O1` (stereo not given), the compound was called inactive.
